Experimental data reported in ChEMBL document CHEMBL1157539, “Thousands of chemical starting points for antimalarial lead identification” (Nature, 2010).
Whole data set: some 13,000 compounds, median “IFI” near 4, cut for the highest 2% near 17. The sample as a whole holds a higher share of the highest values than the screen did.

experiment: GSK_TCMDC: Inhibition Frequency Index (IFI). The number of non-kinase HTS assays where a compound showed > 50 % inhibition, expressed as a percentage of the number of such assays in which the compound was tested; type: functional

Structure (SMILES)	IFI
Cc1noc(C)c1-c1cccc(CNCc2ccc(-c3ccc(-c4nc5cc(F)ccc5[nH]4)cc3)cc2)c1	8.91%
O=C(NCCCCN1CCC(c2ccc(-c3ccco3)cc2)CC1)c1ccc(NC(=O)c2ccc(Cl)cc2)cc1	5.98%
FC(F)(F)c1cccc(CCNc2nccc(NCc3ccccc3Cl)n2)c1	8%
CC(Cc1ccc(NC(=O)COc2ccc(CC(C)NCCc3cccc(Cl)c3)cc2)cc1)NCCc1cccc(Cl)c1 (configuration not stated)	32.4%
O=C(Nc1cccc(C(F)(F)F)c1)Nc1ccc(F)c([N+](=O)[O-])c1	15.8%
Nc1c2c(nc3ccc(NC(=O)c4ccccc4)cc13)CCCC2	2.86%
CCN(CC)/C(=N\CCCCCC/N=C(\NC(=N)c1ccc(Cl)cc1)N(CC)CC)NC(=N)c1ccc(Cl)cc1	12.2%
Cc1ccc(C(C(=O)Nc2ccc(N3CCNCC3)c(Cl)c2)c2ccccc2)cc1 (configuration not stated)	18.6%
COc1ccc(CCN(C)CCCN2CCC(NC(=O)c3cccc4c(=O)c5ccccc5[nH]c34)CC2)cc1OC	5.76%
Cc1cc(N[C@@H](CC(C)C)C(=O)NCc2cccc(F)c2)nc(NCCc2ccccc2)n1	17.1%
COc1ccc(-c2ccccc2CNc2nc(NCCc3ccc(O)cc3)nc(N3CCNCC3)n2)cc1	13.4%
CNC(=O)C1Cc2c([nH]c3cc(Br)ccc23)C2(CCN(CCc3ccccc3)CC2)N1 (configuration not stated)	7.86%
Cc1cc(=NN=CC=Cc2ccccc2)c2cc(F)ccc2[nH]1	0.75%
CS(=O)(=O)c1cccc2sc(N3CCN(C(=O)c4ccc([N+](=O)[O-])o4)CC3)nc12	4%
O=C(Nc1ccc(OC(F)(F)F)cc1)Nc1ccc([N+](=O)[O-])cc1	20.1%
Cn1c(Nc2cc(C(C)(C)C)on2)nc2cc(Nc3ccnc(Nc4ccc(CS(C)(=O)=O)cc4)n3)ccc21	0.95%
CN1CCN(c2ccc(Nc3nccc(-c4c(-c5cccc(NC(=O)c6c(F)cccc6F)c5)nn5ccccc45)n3)cc2)CC1	9.35%
CN(C)Cc1cccc(-c2cc3c(-c4cnn(C)c4)c(Cl)cnc3[nH]2)c1	22.2%
COc1ccc(O)c(C(=O)c2cc(C#N)c(=O)n(-c3ccc(Oc4ccccc4)cc3)c2)c1	3.52%
CCOc1cc2ncnc(Nc3ccc(OCc4c(Cl)cccc4Cl)c(OC)c3)c2cc1OCC	0%
COc1cc(C)nc2ccc(NC(=O)Nc3ccc([N+](=O)[O-])cc3C)cc12	3.01%
O=C(Nc1ccccc1)N(Cc1ccc(-c2cccc(CNC3CCCC3)c2)cc1)C1CCN(Cc2ccccc2)CC1	7.04%
NS(=O)(=O)c1ccc(Nc2nccc(-c3c(-c4cccc(NC(=O)c5c(F)cccc5F)c4)nn4ccccc34)n2)cc1	7.96%

Structure (SMILES)	IFI
COc1cc(F)c2nccc([C@@H](O)CN3CCC(NCc4cc5c(cc4F)OCCO5)CC3)c2c1	1.59%
COc1ccc(CCNCCCCCCNCCc2ccc(Cl)c3ccccc23)cc1OC	9.42%
COc1ccc(C(=O)NC(Nc2ccc([N+](=O)[O-])cc2)C(Cl)(Cl)Cl)cc1 (configuration not stated)	13.4%
COc1ccc(S(=O)(=O)Nc2ccc(C(=O)NCc3ccc(C(F)(F)F)cc3)cc2)cc1N1CCN(CC2CC2)CC1	20%
O=C(Nc1ccc(Cl)cc1)Nc1ccc2nonc2c1	12.8%
CCOc1ccc2c(=NN=Cc3ccccc3OC)cc(C)[nH]c2c1	3.62%
OCCN1CCN(Cc2ccc(-c3ccc(-c4nc5cc(F)ccc5[nH]4)cc3)cc2)CC1	8.91%
Cc1[nH]c(C)c(-c2ccc(-c3ccccc3C(F)(F)F)nc2)c(=O)c1Br	0.92%
Cc1cc(NC2CCN(Cc3ccccc3)CC2)nc(NCCCCc2ccccc2)n1	10.6%
O=c1c(NCCCN(Cc2ccc(F)cc2)c2ccccn2)c(NCc2ccncc2)c1=O	0.7%
OCC1CCN(Cc2cccc(-c3cccc(-c4nc5cc(C(F)(F)F)ccc5[nH]4)c3)c2)CC1	5.83%
FC(F)(F)c1ccc2[nH]c(-c3ccc(-c4cccc(CNCC5CCCO5)c4)s3)nc2c1 (configuration not stated)	7.92%
Oc1ccc(CCNc2nc(NCc3ccccc3-c3ccc(C(F)(F)F)cc3)nc(N3CCNCC3)n2)cc1	13.1%
Cn1c(N=C2NC3(c4ccccn4)NC(=Nc4nc5ccccc5n4C)NC3(c3ccccn3)N2)nc2ccccc21 (configuration not stated)	3.6%
CNC(=O)c1cnc(Nc2ccc(N3CCN(C)CC3)cc2)nc1Nc1cccc(OC)c1	4.48%
CCN(CC)CCN(Cc1ccc(-c2ccc(C(F)(F)F)cc2)cc1)C(=O)Cn1c(CCc2c(F)ccc(F)c2F)nc(=O)c2ccccc21	9.09%
CCCc1cc(C(C)=O)ccc1OCCCON1C(=N)N=C(N)NC1(C)C	3.68%
Cc1ccc(NC(=O)c2ccc(Cl)cc2)cc1-c1ccc(C(=O)Nc2ccncc2)cc1	15.5%
O=C(NCC1CCN(CCN2CCC(c3cn(CCO)c4ccccc34)CC2)CC1)c1ccc(-c2ccc(C(F)(F)F)cc2)cc1	10%
CCn1c(-c2nonc2N)nc2c(-c3ccc(CO)o3)ncc(OCCCN)c21	15.4%
CC(=NNC(=N)N)c1ccc2c(c1)Cc1ccccc1-2	7.19%
CC1(C)N=C(N)N=C(N)N1OCCCc1ccccc1	4.35%
CO/C(=C\C=C\c1cc2cc(Cl)c(Cl)cc2[nH]1)C(=O)NCCCNC12CC3CC(CC(C3)C1)C2	21.1%

Structure (SMILES)	IFI
CO/C(=C\C=C\c1cc2cc(Cl)c(Cl)cc2[nH]1)C(=O)NCCCCN1CCN(c2ccccc2OC)CC1	19.1%
CN1CCN(c2ccc(Nc3ncc([N+](=O)[O-])c(Nc4ccccc4O)n3)cc2)CC1	6.99%
COc1cccc(CCNc2nc(NCc3ccccc3)c3cc(OC)c(OC)cc3n2)c1	5.93%
O=C(Nc1ccc(Cl)c(C(F)(F)F)c1)NC1CCN(CCCCCNC(=O)C2CC2c2ccc(Cl)c(Cl)c2)CC1 (configuration not stated)	17.1%
CC(C)(C(=O)Nc1ccc(C2CCC(NCC3CC3)CC2)c(Cl)c1)c1ccc(C(F)(F)F)cc1 (configuration not stated)	25%
COc1ccc(CC(Cc2ccc(OC)cc2)NCC(O)c2cccc(Cl)c2)cc1 (configuration not stated)	4.86%
CC(CCCC(=O)Nc1ccc(CC(C)NCCc2cccc(Cl)c2)cc1)NCCc1cccc(Cl)c1 (configuration not stated)	11.9%
CN1CCc2cc(NS(=O)(=O)c3ccc(-c4ccc(Cl)cc4)cc3)c(OCCCN3CCCCC3)cc2CC1	18.6%
COc1c(OC)c(OC)c2ccccc2c1CCNCCCCNCCc1c(OC)c(OC)c(OC)c2ccccc12	18.3%
CC(Cc1ccc(COc2ccc(CC(CO)NCCc3cccc(Cl)c3)cc2)cc1)NCCc1cccc(Cl)c1 (configuration not stated)	16.6%
CCCCOc1cc(CNCCCCCCNCc2cc(OCCCC)cc3ccccc23)c2ccccc2c1	12.5%
Oc1ccc(CCNc2nc(NCc3ccccc3-c3ccc(C(F)(F)F)cc3)nc(N3CCCNCC3)n2)cc1	14.9%
O=S(=O)(Nc1cc2c(cc1OCCCN1CCCCC1)CCNCC2)c1ccc(-c2ccc(Cl)cc2)cc1	11.9%
C[C@H](Cc1ccc(Oc2ccc(C[C@@H](C)NC[C@H](O)c3cccc(Cl)c3)cc2)cc1)NC[C@H](O)c1cccc(Cl)c1	20.8%
O=[N+]([O-])c1cccc(C(Nc2ccccn2)c2ccc3cccnc3c2O)c1 (configuration not stated)	8.74%
NS(=O)(=O)c1cccc(Nc2nc(N[C@@H]3CCNC3)nc3cc[nH]c(=O)c23)c1	18.2%
CCc1cn(CCc2ccccc2)c2ccc(C(=O)N[C@@H](Cc3ccccc3)[C@H](O)CNC(C)(C)CCCC(C)C)cc12	8.7%
O=C(Nc1cccc(C(F)(F)F)c1)c1cccc2nc(C(F)(F)F)[nH]c12	16.4%
Oc1ccc(CCNc2nc(NCc3ccccc3-c3cccc(Cl)c3)nc(N3CCNCC3)n2)cc1	15.4%
CCN(CC)CCCCCNc1c2ccc(Cl)cc2nc2ccc(OC)cc12	8.03%
CN1CCN(CCNc2c3ccccc3nc3c2ccc2ccccc23)CC1	6.99%
COc1cc(NCCCCCNc2cc(Cl)nc3ccccc23)nc2ccccc12	15.8%
COc1ccc(CCNCCCCCNCCCc2ccc(Cl)cc2)cc1OC	2.8%

Structure (SMILES)	IFI
CC(C)Cc1cn(-c2nc(-c3nc4ccccc4[nH]3)cs2)c2cc(Cl)ccc12	1.18%
CCCCCCCN(CCCCCCC)CCCC(=O)Nc1ccnc2ccc(OC)cc12	7.87%
NCc1cccc(-c2ccc3ccnc(N)c3c2)c1	2.86%
Nc1nc(N)c2c3c(ccc2n1)NCCC3	2.48%
CC(CNC(=O)[C@H]1CNCCN1C(=O)CCCc1ccccc1)c1ccccc1 (some centres not stated)	2.84%
CCCCNc1c(C(=O)OCC)c(C)nc2c1[nH]c1ccccc12	2.17%
CC(C)(C)c1ccc(NC(=O)c2cccc(CN3CCCN(Cc4cccc(Cl)c4)CC3)c2)cc1	7.86%
COc1ccc2cc(-c3nc(-c4c(Cl)cccc4Cl)[nH]c3-c3ccnc(NCCC4CCCN4C)c3)ccc2c1 (configuration not stated)	11.3%
Cc1[nH]c(C)c(-c2ccc(-c3ccc(OC(F)(F)F)cc3)nc2)c(=O)c1Cl	1.69%
Oc1ccc(CCCNc2nc(NCc3ccccc3-c3ccccc3)nc(NC3CCNCC3)n2)cc1	15.2%
COc1cc2nc(N3CCC(CNC(=O)c4ccc(-c5ccc(C#N)cc5C)cc4)CC3)nc(N)c2cc1OC	6.31%
CN(C)Cc1ccc(-c2cccc(Nc3nccc(NCC(O)c4ccccc4)n3)c2)cc1 (configuration not stated)	11.2%
C=C(C)Cn1cc(C2CCN(CCN3CCC(CNC(=O)c4ccc(-c5ccc(C#N)cc5)cc4)CC3)CC2)c2ccccc21	10.9%
C=CCOC(=O)N1CCC(CNCc2ccc(-c3cccc(-c4nc5cc(F)ccc5[nH]4)c3)cc2)C1 (configuration not stated)	2.91%
CC1(C)C(=O)N=C2C1=C(O)C(=O)c1ccccc12	17.2%
CC(C)CCCC(C)(C)NC[C@@H](O)[C@H](Cc1ccccc1)NC(=O)c1cccc(OCC2CC2)c1	18.6%
COc1ccc(O)c(-c2sc(N=C(N)N)nc2-c2ccccc2)c1	8.09%
Cc1ccc(C2(CN3CCC(NC(=O)c4n[nH]cc4Cl)CC3)CCCCC2)cc1	8.33%
CN(C)CCCOc1ccc(CCNCc2cccc(Oc3ccc(Cl)cc3)c2)cc1	7.97%
O=C(NC(Nc1ccc([N+](=O)[O-])cc1)C(Cl)(Cl)Cl)c1cccc(Cl)c1 (configuration not stated)	13.9%
Cc1cccc2nc(-c3ccc(-c4ccc(NC(=O)Nc5ccc(Cl)cc5)cc4)cc3)[nH]c12	4%
CC(CNC(=N)c1cccc(C(=N)NCC(C)Oc2cccc(C3CCCCC3)c2)n1)Oc1cccc(C2CCCCC2)c1 (configuration not stated)	17.7%
COc1ccc(CNC(=O)c2cnc3c(O)cccc3c2Nc2cccc(NC(=O)c3ccc(Cl)c(Cl)c3)c2)cc1	7.81%
